Test results taken from PubChem BioAssay (NCATS).
Records with an inconclusive call do not appear. Entries that show only a call come without a potency. Calls of active or inactive are those of the source. The call rests on the fitted dose curve; in most records, active means well fitted inhibition curve with a large enough effect; inconclusive means small, poorly fitted or top-dose-only effect; inactive means flat fitted curve, though single readings scatter.

Experiment: High Content Imaging Cell-Based qHTS for Inhibitors of the mTORC1 Signaling Pathway in MEF (Tsc2-/-, p53-/-) Cells (AID 2666);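 further: percent of cells scored positive for phospho-rpS6 Ser235/236 immunostaining by imaging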
Settings: series mostly up to 38.3 µM
Description: NIH Molecular Libraries Probe Production Centers Network [MLPCN]
NIH Chemical Genomics Center [NCGC]
Assay Submitter (PI): Blenis, John; Hoffman, Greg; Harvard University
NCGC Assay Overview: Thee mammalian target of rapamycin (mTOR) is an intracellular serine/threonine kinase Aberrant regulation of mTOR signaling plays a causative role in a number of human diseases, including cancer, benign tumors such as lymphangioleiomyomatosis (LAM) and Tuberous Sclerosis Complex (TSC), and metabolic diseases such as diabetes and obesity. This project aims to identify inhibitors of ribosomal protein S6 (rpS6) phosphorylation. The phosphorylation of rpS6 is a key event downstream of mTOR activation. The assay uses a phospho-specific antibody of phospho-rpS6 to detect inhibitors of mTOR activation. Mutations in the Tsc1 and Tsc2 genes are the underlying genetic lesions responsible for TSC, causing constitutive activation of the mTORC1 pathway and leading to profound effects on cell metabolism. Aberrant metabolism in cancer has recently received significant attention as a target to develop therapeutic agents in the treatment of cancer1. As Tsc2-/- cells have lost the ability to respond to energy and growth factor deprivation, these cells are unable to properly down regulate cellular biosynthetic processes in response to metabolic stress, and are thus extremely sensitive to glucose deprivation-induced death.2 A central goal of this project is to explore the unique cell survival and metabolic properties of cells with Tsc1 or Tsc2 by screening for compounds that selectively target the Tsc2-/- MEFs by screening both Tsc2-/- and WT MEF cell lines. We hope to better understand these aspects of TSC physiology in order to exploit them for therapeutic benefit.
NCGC IN Cell Assay Protocol:
For quantitative high throughput analysis of mTORC1 signaling, we developed a cell-based assay for immuno-fluorescence based detection of rpS6 phosphorylation on the Acumen Explorer that will be used a platform for the primary small molecule screen. Mouse embryonic fibroblasts (MEFs) are cultured in 1536-well plates using DMEM + 10% FBS. Twenty-four hrs after plating, test compounds (solubilized in DMSO) are delivered and incubated with the cells for 24 hrs at 37 degree Celsius. Following the incubation, media with compound is aspirated and the cells are fixed in 4% paraformaldehyde (PFA) containing PBS + 0.2% TX-100. Next, PFA is aspirated, cells are washed two times with PBS plus 0.2% TX-100 and the cells are blocked for 1 hr at room temperature (blocking buffer: LiCOR Blocking Buffer plus 0.2% TX-100). This is followed by aspiration and staining with Alexa-488 conjugated-phospho-rpS6 Ser235/236 antibody for 2 hours at room temperature (Cell Signaling Technology # 4803, 1:50 dilution in blocking buffer). Cells are washed two times with PBS plus 0.2% TX-100, and stained with 10 uM propidium iodide (PI) for 20-25 minutes for cell number measurement (1:500 dilution of Hoescht staining is also added for IN Cell imaging). Active wells which are selected (based on Acumen results) are imaged on the IN Cell 1000 (GE Healthcare) using the D360/40X and HQ480/40X excitation filters for the Hoechst and Alexa-488 cytoplasmic stains, respectively. The fluorescence emission filters used were HQ460/40M and HQ535/50M for the Hoechst and Alexa-488 cytoplasmic stains, respectively. The normalized phospho-S6 staining is calculated as the ratio of […] for the single concentration rapamycin control ([…] nM) and DMSO columns. […] Inhibition of the pathway is defined based on the normalized phospho-S6 intensity in rapamycin treated cells. Each treatment is reported as the % positive cells in the well, where thresholds are defined by selecting wells with the highest and lowest signal and differentiating between the % non-active and % active populations. […]
Potency means the concentration at half of the fitted maximal effect.

| SMILES | Potency |
| --- | --- |
| NN=C(N)N | inactive |
| Cc1cc2c(C(C)C)c(O)c(O)c(C=O)c2c(O)c1-c1c(C)cc2c(C(C)C)c(O)c(O)c(C=O)c2c1O | 2610 nM (active) |
| N#CC(C#N)=Cc1ccc(O)c(O)c1 | inactive |
| COc1ccccc1N1CCNCC1 | inactive |
| CC[C@@H](CO)NC(=O)[C@@H]1C=C2c3cccc4[nH]cc(c34)C[C@H]2N(C)C1 | inactive |
| CC(CCc1ccccc1)NC(C)C(O)c1ccc(O)cc1 (stereo unspecified) | inactive |
| CCCN1CCC[C@@H]2Cc3[nH]ncc3C[C@H]21 | inactive |
| CC(=O)[C@H]1CC[C@H]2[C@@H]3CC[C@H]4C[C@H](O)CC[C@]4(C)[C@H]3C(=O)C[C@]12C | inactive |
| O=c1[nH]c2ccccc2n1CCCN1CCC(n2c(=O)[nH]c3cc(Cl)ccc32)CC1 | inactive |
| CCCN1CCC[C@@H]2Cc3nc(N)ncc3C[C@H]21 | inactive |
| Cc1ncc(CNC(=O)N(CCCl)N=O)c(N)n1 | inactive |
| O=C1NCN(c2ccccc2)C12CCN(CC1COc3ccccc3O1)CC2 (stereo unspecified) | inactive |
| CNCC(O)c1ccc(O)cc1 (stereo unspecified) | inactive |
| CC[C@@H](CO)NC(=O)[C@@H]1C=C2c3cccc4c3c(cn4C)C[C@H]2N(C)C1 | inactive |
| C[C@@H]1O[C@@H](O[C@H]2C[C@@H](O)[C@]3(CO)[C@H]4[C@H](O)C[C@]5(C)[C@@H](C6=CC(=O)OC6)CC[C@]5(O)[C@@H]4CC[C@]3(O)C2)[C@H](O)[C@H](O)[C@H]1O | inactive |
| CC(=O)[C@H]1CC[C@H]2[C@@H]3CC[C@H]4C[C@](C)(O)CC[C@]4(C)[C@H]3CC[C@]12C | inactive |

| SMILES | Potency |
| --- | --- |
| C=C(C)[C@H]1Cc2c(ccc3c2O[C@@H]2COc4cc(OC)c(OC)cc4[C@@H]2C3=O)O1 | inactive |
| COC[C@H]1OC(=O)c2coc3c2[C@@]1(C)C1=C(C3=O)C2CCC(=O)[C@@]2(C)C[C@H]1OC(C)=O (stereo partly specified) | inactive |
| CC(C)=CCOc1c2occc2cc2ccc(=O)oc12 | inactive |
| Cc1ccc(S(=O)(=O)N[C@@H](CCCCN)C(=O)CCl)cc1 | inactive |
| COc1ccc(C(CN(C)C)C2(O)CCCCC2)cc1 (stereo unspecified) | inactive |
| NCC(CC(=O)O)c1ccc(Cl)cc1 (stereo unspecified) | inactive |
| Nc1ccncc1 | inactive |
| Cc1cccc(C)c1NC1=NCCCS1 | inactive |
| NCC(O)c1ccc(O)cc1 (stereo unspecified) | inactive |
| Cc1cccc(C)c1NC(=O)CN1CCCC1=O | inactive |
| c1ccc(C2CC2)c(OCC2=NCCN2)c1 | inactive |
| NCC1(CC(=O)O)CCCCC1 | inactive |
| CCCC(C)(COC(N)=O)COC(=O)NC(C)C (stereo unspecified) | inactive |
| CC(O)(CS(=O)(=O)c1ccc(F)cc1)C(=O)Nc1ccc(C#N)c(C(F)(F)F)c1 (stereo unspecified) | inactive |
| CCC1(C2=NCCN2)Cc2ccccc2O1 (stereo unspecified) | inactive |
